CR mimetic SO – caloric restriction mimetics inhibiting age-related superoxide in yeast; S. cerevisiae aged cells, superoxide DHE fluorescence; hits give low values; superoxide response (% of plate mean), % at 10 µM; 330,000 tested, 0.18% active; AID 2690;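 active means superoxide response under a set limit, about three screen SD below normal, cut at about 65% in these data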;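 further: yeast aged for seven days with compound at 30 °C before DHE staining; 100% = average MFI of all compound-treated wells on the plate with controls excluded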
ALR inh – blocks human ALR sulfhydryl oxidase activity; P55789; purified ALR, DTT oxidation, H2O2 HRP-luminol luminescence; inhibition, % (no concentration beside the values); 290,000 tested, 3.8% active; AID 485317;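 active means mean replicate inhibition above about 79%, with every replicate also reaching it, limit read from the data; inconclusive means only one of the two criteria met; inactive means mean below limit and not every replicate reaching it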
CendR NRP1 mod – alters CendR peptide binding to human NRP-1 | FAM-RPARPAR peptide binding to NRP-1, fluorescence polarization | inhibition, % at 25 µM | 360,000 tested, 0.85% active | AID 602438;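 active means inhibition or corrected inhibition above about 18%, plus a signal ratio from 0.5 to 1.5, limit read from the data, passing the limit was not always enough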
A3G deaminase – inhibitors of human APOBEC3G DNA deaminase | recombinant A3G, ssDNA deamination FAM/TAMRA fluorescence | Q9HC16 | inhibition, % at 20 µM | 330,000 tested, 0.28% active;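 active means inhibition of at least 40% at 20 µM, with no more than 30% in the related APOBEC3A deaminase screen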;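 further: plate controls were DMSO wells with A3G for no effect and wells lacking A3G enzyme for full effect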
PfM18AAP inh-1 – blocks P. falciparum M18 aspartyl aminopeptidase; 290,000 tested, 1.2% active; recombinant PfM18AAP, H-Glu-NHMec fluorogenic cleavage; inhibition, % at 7.35 µM;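 active means inhibition above the campaign mean inhibition over all tested compounds plus 3 SD, cut at about 28% in these data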;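 further: 0% = plate median of test compound wells and 100% = 2 mM ZnCl2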
APOBEC3A inh – human APOBEC3A DNA deaminase inhibition | P31941 | recombinant A3A, FAM/TAMRA ssDNA deamination fluorescence | inhibition, % at 20 µM | 330,000 tested, 0.41% active;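 active means at least 40% inhibition at 20 µM here, with at most 30% in a related deaminase screen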;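 further: plate controls were A3A with DMSO for no effect and wells lacking A3A enzyme for full effect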
Target sequence (P31941 whole entry, looked up): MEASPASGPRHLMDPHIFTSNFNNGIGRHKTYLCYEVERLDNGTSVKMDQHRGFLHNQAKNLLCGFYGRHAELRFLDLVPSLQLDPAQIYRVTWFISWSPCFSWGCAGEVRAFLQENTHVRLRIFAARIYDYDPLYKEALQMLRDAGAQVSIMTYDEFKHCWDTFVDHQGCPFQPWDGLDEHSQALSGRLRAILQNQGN
PfM18AAP inh-2 – PfM18AAP inhibition, confirmation; shares compounds with PfM18AAP inh-1; recombinant PfM18AAP, H-Glu-NHMec fluorogenic cleavage; inhibition, % at 7.35 µM; 2,400 tested, 28% active;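 active means mean inhibition over replicate wells above the hit cutoff set for the earlier primary screen, cut at about 29% in these data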;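 further: 0% = median of test compound wells and 100% = 2 mM ZnCl2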
CTSL1 confirm – Cathepsin L (human) inhibition, confirmation. shares compounds with PfM18AAP inh-1. purified cathepsin L1, Z-Leu-Arg-MCA fluorescence. inhibition, % at 5.96 µM. 2,400 tested, under 10 active;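 active means average inhibition across replicates above the hit cutoff set in the earlier primary screen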;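 further: 0% = median of test compound wells and 100% = Z-Phe-Ala-diazomethylketone 1 µM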
Target sequence (P07711 whole entry, looked up): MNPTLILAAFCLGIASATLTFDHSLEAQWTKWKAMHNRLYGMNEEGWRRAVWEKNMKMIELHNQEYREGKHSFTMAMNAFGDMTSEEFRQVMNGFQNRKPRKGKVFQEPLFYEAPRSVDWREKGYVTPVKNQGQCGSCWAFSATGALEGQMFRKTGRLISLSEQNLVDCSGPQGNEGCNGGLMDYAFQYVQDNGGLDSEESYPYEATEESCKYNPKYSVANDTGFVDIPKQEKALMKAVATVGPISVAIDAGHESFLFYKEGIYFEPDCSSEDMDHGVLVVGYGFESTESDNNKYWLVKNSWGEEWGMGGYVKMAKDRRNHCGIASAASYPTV
An asterisk follows results filed as active; u = inconclusive; x = no result given. Compounds with a hit are over-represented: about 5.2% of the library has one in this group of screens.

SMILES | CR mimetic SO | ALR inh | CendR NRP1 mod | A3G deaminase | PfM18AAP inh-1 | APOBEC3A inh | PfM18AAP inh-2 | CTSL1 confirm
Cc1cc(F)ccc1S(=O)(=O)Nc1ccc(O)c(Sc2ncn[nH]2)c1 | 97 | 99* | -1 | -10 | 52* | -1 | 11 | -4
Cc1ccc(C(=O)NC(=S)NNC(=O)CCN2CCOCC2)cc1 | 98 | 98* | 4 | 3 | 38* | -4 | -19 | -3
COc1cccc(C(C)(O)c2nc(-c3cccc(F)c3)cs2)c1 (stereo not given) | x | x | 13 | x | x | x | x | x
CCOc1cc(/C=C/c2cccc[n+]2C)ccc1O | 102 | 50 | 4 | 32 | -4 | 81 | x | x
COc1cc(NC(=O)c2ccco2)c(OC)cc1NC(=O)Nc1ccc(Cl)cc1 | 120 | -8 | -8 | -2 | -5 | 3 | x | x
O=C(NNc1ccccc1[N+](=O)[O-])Nc1ccc(F)cc1 | 95 | x | -1 | 1 | 38* | 2 | 1 | 4
CC[C@H]1c2[nH]c3ccc(C(C)C)cc3c2[C@@H]2CCN3C(=O)CCC[C@H]1[C@H]23 | x | x | 14 | x | x | x | x | x
COc1ccccc1N1CCN(Cc2cc3c(cc2[N+](=O)[O-])OCO3)CC1 | 98 | x | 4 | -5 | 32* | -1 | -25 | 4
COc1ccccc1N1CCN(C(=S)Nc2ccc(S(=O)(=O)N3CCOCC3)cc2)CC1 | 106 | 18 | -2 | -7 | 32* | -2 | -48 | 2
CC(=O)NCCc1ccc(C(=O)Cn2cnc3ccccc3c2=O)cc1 | 97 | 1 | 3 | -4 | 0 | 2 | x | x
CCN1/C(=C2\C(=O)N(C)C(=S)N2C)C=Cc2cc(OC)ccc21 | 98 | 9 | 10 | 1 | 34* | 5 | -24 | -3
Cc1ccc(C)c(S(=O)(=O)NNC(=O)c2sc(NS(=O)(=O)c3ccccc3)nc2C)c1 | 81 | 14 | 4 | -9 | 36* | -11 | -10 | -1
COc1cc(/C=N/Nc2nc(C)cc(=O)[nH]2)cc(OC)c1O | 90 | x | 8 | -5 | 42* | -2 | 17 | 0
CC(C)NC(=O)C1(C)CCN1C(=O)C1(c2ccccc2)CC1 (stereo not given) | x | x | -5 | x | x | x | x | x
COc1ccccc1-n1ccnc(SCC(=O)NCc2ccccc2Cl)c1=O | 103 | x | 6 | 4 | x | -1 | x | x
O=C(NNc1cccc(Cl)n1)Nc1ccc(F)cc1 | 98 | 7 | 5 | -12 | 52* | 6 | 44* | -2
CCOC(=O)C(=O)Nc1ccc(OC)c(Cl)c1 | 97 | -4 | 7 | -4 | -8 | -1 | x | x
O=C(O)Cc1ccc(NC(=O)c2ccc3c(c2)C(=O)N(Cc2ccco2)C3=O)cc1 | 83 | 0 | -41 | 1 | -2 | 22 | x | x
O=C(Nn1cnnc1)c1ccccc1CCc1ccccc1 | 91 | 3 | 6 | -6 | 42* | -2 | 35* | -1
Cc1ccc(S(=O)(=O)N(CC(=O)N2CCCC2)C2CCCCC2)cc1 | 93 | 0 | 8 | -3 | 3 | -1 | x | x
Cc1ccc(NC(=O)N(CCCN2CCOCC2)Cc2cccnc2)cc1C | 95 | 9 | 5 | -6 | -2 | -5 | x | x
Cc1cccc(NC(=S)NC2CCCC2)n1 | 111 | -7 | -80 | 0 | 44* | -1 | -3 | 7
O=C(NNC(=S)NC(=O)c1ccccc1[N+](=O)[O-])c1ccccc1O | 102 | 55 | -5 | 1 | 43* | -4 | 21 | -1
O=c1c2cc(N3CCOCC3)ccc2[nH]c(=S)n1Cc1ccccn1 | 88 | 23 | -1 | -2 | 44* | 0 | -3 | -2
Cc1ccc(NC(=O)CN2CCN(Cc3ccccc3)CC2)cc1 | 95 | -3 | 10 | -7 | 3 | -3 | x | x
SMILES | CR mimetic SO | ALR inh | CendR NRP1 mod | A3G deaminase | PfM18AAP inh-1 | APOBEC3A inh | PfM18AAP inh-2 | CTSL1 confirm
CC(C)CNC(=O)NC1(C(F)(F)F)Oc2ccccc2O1 | 90 | 0 | -2 | -16 | 41* | 3 | -22 | 1
CCc1nnc(NC(=O)CSc2nnc(Cc3ccc(OC)cc3)o2)s1 | 92 | 9 | -7 | -4 | 41* | -3 | -33 | -3
C/C(=N/NC(=O)c1ccc(C)s1)c1ccncc1 | 101 | 13 | 6 | -2 | 2 | 1 | x | x
O=C(O)c1cccc(-c2ccc(/C=N/Nc3ccc([N+](=O)[O-])cc3)o2)c1 | 95 | 19 | 16 | -7 | 18 | -1 | x | x
S=c1[nH]c(-c2ccccc2)cn1-c1ccccc1 | 80 | 97* | -8 | -5 | 46* | -5 | 35* | -2
Cc1ccc(NC(=S)Nn2cnnc2)cc1 | 117 | 7 | -1 | 23 | 77* | -2 | 67* | 0
CCN1CCN(c2nc3ccccc3nc2C(C#N)S(=O)(=O)c2ccc(C)cc2)CC1 (stereo not given) | 93 | 9 | -9 | -10 | 0 | -1 | x | x
O=c1c(O)c(-c2ccc(O)c(O)c2)oc2cc(O)cc(O)c12 | 100 | 99* | -57 | -4 | 76* | 1 | 65* | -5
O=C(Nc1ccc(-c2nc3ccccc3o2)cc1)c1cccnc1 | 88 | -3 | -13 | -6 | 0 | -2 | x | x
NC(=O)c1ccc(N2CCN(c3ccc(O)cc3)CC2)c([N+](=O)[O-])c1 | 89 | 99* | 14 | 25 | 50* | 1 | 6 | 2
CCOC(=O)CSc1nc2c(c(=O)[nH]c(=O)n2C)n1Cc1ccccc1 | 101 | -31 | -2 | -8 | 5 | -6 | x | x
Cc1ccc(Cl)cc1N1CCN(CC(O)COC(C)C)CC1 (stereo not given) | 101 | x | -12 | -2 | 2 | 1 | x | x
CCOC(=O)c1sc(N2C(=O)C(O)=C(C(=O)c3ccco3)C2c2ccco2)nc1C (stereo not given) | 111 | x | -15 | x | 32* | x | -43 | -2
COC(=O)c1cc2c(-c3ccccc3)c(C)c3ccccn3c-2c1C(=O)OC | 99 | x | -15 | -4 | 3 | -3 | x | x
COC(=O)C1=C(C)N(Cc2ccccc2)C(=NCC2CC2)N[C@H]1c1ccccc1 | 94 | -6 | -34 | 7 | x | 39 | x | x
CC(C)NCC(O)c1ccc(O)c(O)c1 (stereo not given) | 110 | u | 2 | -3 | 66* | -6 | 51* | -4
Cc1ccc(CSCC(=O)N2CCN(c3ccc(F)cc3)CC2)cc1 | 139 | 1 | 8 | -8 | -10 | -4 | x | x
NS(=O)(=O)c1ccc(NNC(=O)c2sccc2Cl)cc1 | 116 | 15 | 4 | 3 | 52* | -3 | 28 | -8
O=Cc1c[nH]c2ccc(S(=O)(=O)N3CCOCC3)cc12 | 91 | -5 | -7 | -2 | 7 | -2 | x | x
CCN1C(=O)c2cccc3c(S(=O)(=O)NCc4ccccc4)ccc1c23 | 102 | -8 | 14 | -6 | x | 0 | x | x

Assay outcomes from PubChem.
